Experimental data taken from PubChem BioAssay (NCATS).
Inconclusive results are not listed. Unmarked numbers belong to inactive results. The source made the active and inactive calls. Calls follow the shape of the dose curve; as a rule, active = well fitted inhibition curve with a large enough effect; inconclusive = small, poorly fitted or top-dose-only effect; inactive = flat fitted curve, though single readings scatter. Numbered stars: 1 amine (or outer) side, 2 acyl side, 3 side chain; on linkers, the order of the positions; unused ones are H or OH. Bridge positions count the residues as written; N and C are the ends. Square brackets hold non-standard residues; d marks the D form. Peptide text beside a SMILES is read from it. * marks the point of attachment. ξ: configuration not given here. ΔAla(Z-3-ureido) = NC(=O)N/C=C(\N)C(=O)O; ξDab(CH2SO3H) = NC(CCNCS(=O)(=O)O)C(=O)O; X2 = NC1=NC(O)CC(C(N[*:1])C(=O)[*:2])N1; X1 = NC1=NCCC(C(N[*:1])C(=O)[*:2])N1; Heptanoyl(6-Me) = CC(C)CCCCC(=O)*; ξβ3hOrn = NCCCC(N)CC(=O)*; Orn = NCCC[CH](N)C(=O)O; Dab = NCC[CH](N)C(=O)O; Dap = NC[CH](N)C(=O)O
Potency is read from the fitted curve at half-maximal effect.

Each molecule was assayed on DFO2036 (assay: qHTS profiling for inhibitors of Plasmodium falciparum proliferation (AID 504749; also: nearly all actives have a fitted effect of over 60% in size;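 as to activity, negative = inhibition: 0% = DMSO vehicle and full inhibition = artemisinin control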)). Conditions: P. falciparum in erythrocytes, SYBR Green DNA, 72 h; series mostly up to 28.7 µM; activity, negative = inhibition: at the top concentration.
From the text: NIH National Institute of Allergy and Infectious Diseases [NIAID] NIH Chemical Genomics Center [NCGC] MLPCN Grant: None Assay Provider: Xinzhuan Su, NIAID NCGC Assay Overview: Plasmodium falciparum is a virulent malarial parasite that kills 1-2 million people worldwide each year. Transmitted by mosquitoes, the sporozoite form of the parasite enters the blood stream to infect hepatocytes, where they become merozoites that infect red blood cells (erythrocytes). Within erythrocytes, merozoites begin a […] cycle of growth and division, after which the parasite is released to infect new red blood cells. Gametocytes, which form within erythrocytes as well, circulate in the bloodstream and are ingested by the mosquito, thereby completing the life cycle. To profile malarial isolates for differential chemical responses and to identify inhibitors of malarial growth, an assay that measures P. falciparum growth and replication within erythrocytes was employed. This assay uses a DNA binding fluorescent dye (SYBR Green) to detect parasite DNA following cell lysis. Because mature erythrocytes lack DNA, only Plasmodium-derived DNA is detected.
NCGC Assay Protocol Summary: The SYBR Green viability assay was adapted from a method described previously (Plouffe et al., 2008). For screening 3 ul culture medium was dispensed into 1536 well black clear bottom plates (Aurora Biotechnologies) using a Multidrop Combi (Thermo Fisher Scientific Inc.), 23 nL compounds in DMSO were added by a pin tool (Kalypsys), and 5 ul of erythrocytes infected with P. falciparum (0.3% parasitemia, 2.5% hematocrit final concentration) were added. The plates were incubated at 37 C in a humidified incubator in 5% CO2 for 72 h, and 2 ul lysis buffer (20 mM Tris HCl, 10 mM EDTA, 0.16% saponin, 1.6% triton X, 10X SYBR Green I supplied as 10,000X […] by Invitrogen) was added to each well. The plates were mixed for 25 sec with gentle shaking and incubated overnight at room temperature in the dark. The following morning, fluorescence intensity at 485(14) nm excitation and 535(25) nm emission wavelengths was measured on an EnVision (Perkin Elmer) plate reader. Plate reads were normalized relative to the control inhibitor (0.29 uM artemisinin) and vehicle (DMSO) wells present on each plate and then corrected by an algorithm using vehicle-only control plates at the beginning and end of the compound plate stack.
With `CNCC(=O)NC(CCCN=C(N)N)C(=O)NC(C(=O)NC(Cc1ccc(O)cc1)C(=O)NC(C(=O)NC(Cc1cnc[nH]1)C(=O)N1CCCC1C(=O)NC(C)C(=O)O)C(C)C)C(C)C` (stereo not drawn) the “activity, negative = inhibition” value was 5.07%. In the case of `O=C(O)c1ccccc1-c1c2cc(Br)c(=O)c(Br)c-2oc2c(Br)c(O)c(Br)cc12`, the “activity, negative = inhibition” value is reported as 7.32%. For `NC(=O)CCC1NC(=O)C(Cc2ccccc2)NC(=O)C(Cc2ccc(O)cc2)NC(=O)CCSSCC(C(=O)N2CCCC2C(=O)NC(CCCN=C(N)N)C(=O)NCC(N)=O)NC(=O)C(CC(N)=O)NC1=O` (stereo not drawn), the “activity, negative = inhibition” value was 3.33%. In the case of `O=C(OCC1OC(OC(=O)c2cc(O)c(O)c(OC(=O)c3cc(O)c(O)c(O)c3)c2)[C@@H](OC(=O)c2cc(O)c(O)c(OC(=O)c3cc(O)c(O)c(O)c3)c2)C(OC(=O)c2cc(O)c(O)c(OC(=O)c3cc(O)c(O)c(O)c3)c2)C1OC(=O)c1cc(O)c(O)c(OC(=O)c2cc(O)c(O)c(O)c2)c1)c1cc(O)c(O)c(OC(=O)c2cc(O)c(O)c(O)c2)c1` (stereo partly drawn), the Potency is reported as 2240 nM (active). For `C=CC1=C(C(=O)O)N2C(=O)[C@@H](NC(=O)C(N=O)c3csc(N)n3)[C@H]2SC1` (stereo partly drawn), the “activity, negative = inhibition” value was 12.7%. For `CCC(C)C1NC(=O)C(Cc2ccc(O)cc2)NC(=O)C(N)CSSCC(C(=O)N2CCCC2C(=O)NC(CC(C)C)C(=O)NCC(N)=O)NC(=O)C(CC(N)=O)NC(=O)C(CCC(N)=O)NC1=O` (stereo not drawn), the “activity, negative = inhibition” value was 2.71%. For `NCCCC(N)CC(=O)NC1CNC(=O)C(C2CC(O)N=C(N)N2)NC(=O)/C(=C/NC(N)=O)NC(=O)C(CO)NC(=O)C(CO)NC1=O` (stereo not drawn) (ξβ3hOrn-[Dap]SS[ΔAla(Z-3-ureido)][X2]; lactam 1-C; configuration not given here), the “activity, negative = inhibition” value was 2.15%. `CCC(Oc1ccccc1)C(=O)NC1C(=O)N2C1SC(C)(C)C2C(=O)O` (stereo not drawn) was tested, and the “activity, negative = inhibition” value was 5.74%. In the case of `O=C1/C(=C\c2cccs2)CCC/C1=C/c1cccs1`, the “activity, negative = inhibition” value is reported as 18.2%. In the case of `NCCCC(N)CC(=O)NCC1NC(=O)C(CO)NC(=O)C(N)CNC(=O)C(C2CCN=C(N)N2)NC(=O)/C(=C/NC(N)=O)NC1=O` (stereo not drawn) (H-[Dap]S[Dap](ξβ3hOrn)[ΔAla(Z-3-ureido)][X1]; lactam 1-C; configuration not given here), the “activity, negative = inhibition” value is reported as 13%. With `COc1ccc(-c2nc3ccc(C4=C(C)CC(=O)NN4)cc3[nH]2)cc1` the “activity, negative = inhibition” value was -13.2%. `CC(N)C(=O)NCC(=O)NC1CSSCC(C(=O)O)NC(=O)C(CO)NC(=O)C(C(C)O)NC(=O)C(Cc2ccccc2)NC(=O)C(C(C)O)NC(=O)C(CCCCN)NC(=O)C(Cc2c[nH]c3ccccc23)NC(=O)C(Cc2ccccc2)NC(=O)C(Cc2ccccc2)NC(=O)C(CC(N)=O)NC(=O)C(CCCCN)NC1=O` (stereo not drawn) was tested, and the “activity, negative = inhibition” value was 7.66%. For `CC(C)CC1NC(=O)C(CCCN)NC(=O)C(C(C)C)NC(=O)C2CCCN2C(=O)C(Cc2ccccc2)NC(=O)C(CC(C)C)NC(=O)C(CCCN)NC(=O)C(C(C)C)NC(=O)C2CCCN2C(=O)C(Cc2ccccc2)NC1=O` (stereo not drawn) (cyclo(FPV[Orn]LFPV[Orn]L); configuration not given here), the Potency was 2.8 nM (active). For `CC1(C)C(/C=C/C=C/C=C/C=C2\N(CCCCS(=O)(=O)O)c3ccc4ccccc4c3C2(C)C)=[N+](CCCCS(=O)(=O)[O-])c2ccc3ccccc3c21`, the “activity, negative = inhibition” value was -0.293%. With `CC(C)CC(NC(=O)C(COC(C)(C)C)NC(=O)C(Cc1ccc(O)cc1)NC(=O)C(CO)NC(=O)C(Cc1c[nH]c2ccccc12)NC(=O)C(Cc1cnc[nH]1)NC(=O)C1CCC(=O)N1)C(=O)NC(CCCN=C(N)N)C(=O)N1CCCC1C(=O)NNC(N)=O` (stereo not drawn) the “activity, negative = inhibition” value was -1.85%. With `CC(C)C[C@H](NC(=O)[C@@H](Cc1c[nH]c2ccccc12)NC(=O)[C@@H](Cc1ccc(O)cc1)NC(=O)[C@@H](CO)NC(=O)[C@@H](Cc1c[nH]c2ccccc12)NC(=O)C(Cc1cnc[nH]1)NC(=O)C1CCC(=O)N1)C(=O)N[C@@H](CCCN=C(N)N)C(=O)N1CCC[C@@H]1C(=O)NCC(N)=O` (stereo partly drawn) the “activity, negative = inhibition” value was 2.24%. For `CCOC(=O)C(CS)NCCN[C@@H](CS)C(=O)OCC` (stereo partly drawn), the “activity, negative = inhibition” value was 7.35%. With `CC(=O)OCC1=C(C(=O)O)N2C(=O)C(NC(=O)Cc3ccccc3)C2SC1` (stereo not drawn) the “activity, negative = inhibition” value was 6.46%. With `CC(=O)OCC(=O)[C@@]1(O)CCC2C3CCC4=CC(=O)CC[C@]4(C)C3=CC[C@@]21C` (stereo partly drawn) the “activity, negative = inhibition” value was 1.95%. In the case of `CCC(C)C1NC(=O)C(CCNCS(=O)(=O)O)NC(=O)C(NC(=O)C(CCNCS(=O)(=O)O)NC(=O)C(NC(=O)C(CCNCS(=O)(=O)O)NC(=O)CCCCC(C)C)C(C)O)CCNC(=O)C(C(C)O)NC(=O)C(CCNCS(=O)(=O)O)NC(=O)C(CCNCS(=O)(=O)O)NC(=O)C(C(C)CC)NC1=O` (stereo not drawn) ({Heptanoyl(6-Me)}-[ξDab(CH2SO3H)]T[ξDab(CH2SO3H)][Dab][ξDab(CH2SO3H)]II[ξDab(CH2SO3H)][ξDab(CH2SO3H)]T; lactam 4-C; configuration not given here), the “activity, negative = inhibition” value is reported as 6.36%. `CCC1NC(=O)C(NC(=O)c2ncccc2O)C(C)OC(=O)C(c2ccccc2)NC(=O)C2CC(=O)CCN2C(=O)C(Cc2ccccc2)N(C)C(=O)C2CCCN2C1=O` (stereo not drawn) was tested, and the “activity, negative = inhibition” value was -24.8%. In the case of `Cn1cc(O)nc1NC(=O)Nc1cccc(Cl)c1`, the “activity, negative = inhibition” value is reported as -29.5%. `CC(C)C(NC(=O)C(CC(=O)O)NC(=O)C(CCCCN)NC(=O)C(N)CCCN=C(N)N)C(=O)NC(Cc1ccc(O)cc1)C(=O)O` (stereo not drawn) (H-RKDVY-OH; configuration not given here) was tested, and the “activity, negative = inhibition” value was 4.31%.
